Source: article PMC4336329 (PLoS ONE, 2015)
The whole screen tested about 310,000 compounds, of which about 14,000 (4.5%) showed an effect of 50% or more. Effects have a minus sign here. The entries come from a sample that favours strong results as a whole.
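Note: peak tail current of the secondary pulse compared with the same well before compound.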

What follows are molecules tested against human ether-à-go-go-related gene (hERG) potassium channel (human, UniProt Q12809) (assay: primary screen, population patch clamp on CHO cells stably expressing hERG; higher = less effect of the substance).
human ether-à-go-go-related gene (hERG) potassium channel, sequence (Q12809 whole entry, looked up): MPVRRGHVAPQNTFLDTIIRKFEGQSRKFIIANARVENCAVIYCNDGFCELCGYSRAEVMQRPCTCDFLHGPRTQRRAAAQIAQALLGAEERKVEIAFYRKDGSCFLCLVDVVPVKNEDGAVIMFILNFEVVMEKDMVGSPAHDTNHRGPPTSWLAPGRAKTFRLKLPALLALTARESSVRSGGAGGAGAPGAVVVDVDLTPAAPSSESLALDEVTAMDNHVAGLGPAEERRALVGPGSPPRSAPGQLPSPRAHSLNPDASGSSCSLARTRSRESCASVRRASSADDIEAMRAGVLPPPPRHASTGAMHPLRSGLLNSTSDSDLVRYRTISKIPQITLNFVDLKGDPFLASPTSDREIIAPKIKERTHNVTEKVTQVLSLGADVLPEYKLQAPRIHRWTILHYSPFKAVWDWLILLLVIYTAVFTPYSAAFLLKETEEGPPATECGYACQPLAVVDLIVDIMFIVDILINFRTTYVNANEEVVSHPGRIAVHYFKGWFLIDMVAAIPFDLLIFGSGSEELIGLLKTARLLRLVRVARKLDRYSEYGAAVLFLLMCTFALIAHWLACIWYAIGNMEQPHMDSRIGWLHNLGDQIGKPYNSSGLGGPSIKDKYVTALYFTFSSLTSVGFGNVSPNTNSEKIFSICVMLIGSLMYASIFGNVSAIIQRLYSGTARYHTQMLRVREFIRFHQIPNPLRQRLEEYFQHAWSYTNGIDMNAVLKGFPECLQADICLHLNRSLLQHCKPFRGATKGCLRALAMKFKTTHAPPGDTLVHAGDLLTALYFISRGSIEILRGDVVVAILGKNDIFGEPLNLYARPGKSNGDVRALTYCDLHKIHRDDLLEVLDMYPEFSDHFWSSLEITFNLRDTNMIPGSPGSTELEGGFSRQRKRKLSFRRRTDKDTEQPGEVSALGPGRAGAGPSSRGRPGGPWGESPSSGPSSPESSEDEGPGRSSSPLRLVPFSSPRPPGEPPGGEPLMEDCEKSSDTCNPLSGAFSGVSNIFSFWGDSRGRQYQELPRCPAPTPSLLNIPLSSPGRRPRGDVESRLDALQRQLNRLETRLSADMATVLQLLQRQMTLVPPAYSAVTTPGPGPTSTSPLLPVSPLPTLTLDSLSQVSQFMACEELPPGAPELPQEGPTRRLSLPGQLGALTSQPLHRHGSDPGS
Cc1cc(C)c2nc(N(CCCN(C)C)C(=O)c3ccc(S(=O)(=O)N4CCCCCC4)cc3)sc2c1.Cl was tested, and the “hERG current change (%, negative = inhibition) at 10uM” value was -20.3%. COc1ccc(Br)cc1/C=N/N1C(=O)CSC1=S was tested, and the “hERG current change (%, negative = inhibition) at 10uM” value was 17.3%. For Cc1nnc(SCC(=O)NNC(=O)CC#N)[nH]c1=O, the “hERG current change (%, negative = inhibition) at 10uM” value was -7.01%. O=C(NCc1cccs1)C(=O)NCC1OCCCN1S(=O)(=O)c1cccs1 (stereo not shown) was tested, and the “hERG current change (%, negative = inhibition) at 10uM” value was -15.3%. In the case of Nc1c2c(nc3ccccc13)N(C1CCCCC1)CC2, the “hERG current change (%, negative = inhibition) at 10uM” value was -65.6%. O=C(C1CCCN1S(=O)(=O)c1cccc2nsnc12)N1CCN(c2ccccc2)CC1 (stereo not shown) was tested, and the “hERG current change (%, negative = inhibition) at 10uM” value was -69.5%. CC(=O)c1ccc(OCCCCOc2ccc(C(C)=O)cc2)cc1 was tested, and the “hERG current change (%, negative = inhibition) at 10uM” value was 21.4%. For CCC(C)C(NC(=O)c1ccccc1NC(=O)c1ccc(OC)cc1)C(=O)NCCCn1ccnc1 (stereo not shown), the “hERG current change (%, negative = inhibition) at 10uM” value was -1.96%. For COc1ccc(S(=O)(=O)N2CCCCCC2)cc1C(=O)N(C)Cc1cccs1, the “hERG current change (%, negative = inhibition) at 10uM” value was -40.5%. COCc1ccc(C(=O)N(C)C2CCCN(Cc3ccccc3F)C2)o1 (stereo not shown) was tested, and the “hERG current change (%, negative = inhibition) at 10uM” value was 0.722%. In the case of O=C(Nc1ccc(NC(=O)c2ccc3c(c2)OCO3)cc1)c1cccc(Cl)c1, the “hERG current change (%, negative = inhibition) at 10uM” value was 24.9%. In the case of O=C(NO)c1ccc(OC(F)F)cc1, the “hERG current change (%, negative = inhibition) at 10uM” value was 7.91%. With O=C(C1CC1)N1CCN(Cc2ccccc2)CC1 the “hERG current change (%, negative = inhibition) at 10uM” value was -32.1%. For Cc1nn(C)cc1C(C)Nc1nc2nonc2nc1N1CCCCC1 (stereo not shown), the “hERG current change (%, negative = inhibition) at 10uM” value was 0.196%. With CCOC(=O)N1CCC(NC(=O)c2ccc3c(Cl)c4c(nc3c2)CCCC4)CC1 the “hERG current change (%, negative = inhibition) at 10uM” value was -36.6%. With O=c1c(Cl)c(NCc2ccccc2Cl)cnn1C12CC3CC(CC(C3)C1)C2 the “hERG current change (%, negative = inhibition) at 10uM” value was -5.06%. In the case of COc1ccc2cc(S(=O)(=O)Nc3ccccn3)ccc2c1, the “hERG current change (%, negative = inhibition) at 10uM” value was 9.87%. For Cc1cc(C)cc(N2CCCn3c2nc2c3c(=O)[nH]c(=O)n2C)c1, the “hERG current change (%, negative = inhibition) at 10uM” value was 13.6%. With O=C(Nc1cc(S(=O)(=O)N2CCOCC2)ccc1N1CCOCC1)C1CCCO1 (stereo not shown) the “hERG current change (%, negative = inhibition) at 10uM” value was -3.99%. In the case of Cc1ccc(C(=O)N(Cc2sccc2C)C2CCS(=O)(=O)C2)cc1 (stereo not shown), the “hERG current change (%, negative = inhibition) at 10uM” value was -28.2%. In the case of COc1ccc(Nc2nc(NCCN3CCOCC3)nc(Nc3ccc(OC)cc3)n2)cc1, the “hERG current change (%, negative = inhibition) at 10uM” value was -78.2%. In the case of Clc1ccc(CSc2nnc(-c3cccnc3)n2Cc2ccco2)c(Cl)c1, the “hERG current change (%, negative = inhibition) at 10uM” value was -68.7%. Cc1ccc(NC(=O)[C@H](NC(=O)[C@@H]2Cc3ccccc3CN2)c2ccccc2)c(C)c1 was tested, and the “hERG current change (%, negative = inhibition) at 10uM” value was -60.7%. In the case of Cc1noc(C)c1COC(=O)c1ccc(N(C)C)cc1, the “hERG current change (%, negative = inhibition) at 10uM” value was -9.83%. Nc1ccccc1NC(=O)NC(=O)c1ccccc1 was tested, and the “hERG current change (%, negative = inhibition) at 10uM” value was 12.5%. O=C(CN1CCN(c2ccccn2)CC1)Nc1ccccc1Br was tested, and the “hERG current change (%, negative = inhibition) at 10uM” value was -31.6%. NC(=O)COC(=O)c1c2c(nc3ccccc13)CCCC2 was tested, and the “hERG current change (%, negative = inhibition) at 10uM” value was -53.3%. CCn1cc(CN2CCC(n3nccc3NC(=O)c3ccccc3C)CC2)c(C)n1 was tested, and the “hERG current change (%, negative = inhibition) at 10uM” value was -37.9%. With CCSc1nnc(-c2cccs2)o1 the “hERG current change (%, negative = inhibition) at 10uM” value was 10.1%. With CCOCCCNC(=O)CN1C(=O)COc2ccc(S(=O)(=O)N3CCC(C)CC3)cc21 the “hERG current change (%, negative = inhibition) at 10uM” value was 6.25%. For CC(Nc1ncnc2ccccc12)c1ccccc1 (stereo not shown), the “hERG current change (%, negative = inhibition) at 10uM” value was 5.95%. Cc1cccc(OCCOC(=O)c2ccc(F)c(S(=O)(=O)N3CCOCC3)c2)c1 was tested, and the “hERG current change (%, negative = inhibition) at 10uM” value was -18.1%. For CN(C)c1ccc2c3c(ccc(N(C)C)c13)C(=O)OC2, the “hERG current change (%, negative = inhibition) at 10uM” value was -59.1%. With COc1ccc(S(=O)(=O)NCC(c2cccnc2)N2CCN(Cc3ccccc3)CC2)cc1C (stereo not shown) the “hERG current change (%, negative = inhibition) at 10uM” value was -79.6%. For CN1CCN(c2ccccc2NC(=O)c2ccc(-c3cccc([N+](=O)[O-])c3)o2)CC1, the “hERG current change (%, negative = inhibition) at 10uM” value was -51.8%. With COc1ccc(C(=O)C2CCCN(Cc3c(O)cccc3OC)C2)cc1OC (stereo not shown) the “hERG current change (%, negative = inhibition) at 10uM” value was -63.1%. For CCn1cc(CN2CCC(C(=O)Nc3cccc(-c4cccc(OC)c4)c3)CC2)c(C)n1, the “hERG current change (%, negative = inhibition) at 10uM” value was -46.3%. In the case of COc1ccc(CNC(=S)NCc2ccc(OC(C)C)cc2)cc1, the “hERG current change (%, negative = inhibition) at 10uM” value was -3.86%. For COc1ccccc1NC(=O)c1cc(C(=O)Nc2ccccc2OC)cc([N+](=O)[O-])c1, the “hERG current change (%, negative = inhibition) at 10uM” value was 21.1%. In the case of COc1ccc(NC(=O)c2ccc(S(=O)(=O)N3CCCC3)cc2)cc1OC, the “hERG current change (%, negative = inhibition) at 10uM” value was -158%. With Br.CCc1nnc2n1N=C(c1cccc([N+](=O)[O-])c1)CS2 the “hERG current change (%, negative = inhibition) at 10uM” value was -32.1%. CCOC(=O)N1CCN(c2ccc(S(=O)(=O)N(Cc3ccccc3)Cc3ccccc3)cn2)CC1 was tested, and the “hERG current change (%, negative = inhibition) at 10uM” value was -4.41%. In the case of CCCn1c(=N)n(CC(O)c2ccco2)c2ccccc21.Cl (stereo not shown), the “hERG current change (%, negative = inhibition) at 10uM” value was -43.8%. For CCOC(=O)c1c(CN2CCOCC2)n(C)c2cc(Br)c(O)c(CN(C)C)c12.Cl, the “hERG current change (%, negative = inhibition) at 10uM” value was -26.6%. In the case of O=C(N/C(=C\c1ccc(Br)cc1)C(=O)N1CCOCC1)c1ccco1, the “hERG current change (%, negative = inhibition) at 10uM” value was -41%. CC(=O)c1ccc(OCc2cc(=O)n3ccsc3n2)cc1 was tested, and the “hERG current change (%, negative = inhibition) at 10uM” value was -1.4%. For CC(C)(C)OC(=O)CNC(=O)c1[nH]cnc1C(=O)NC1CCN(C(=O)OC(C)(C)C)CC1, the “hERG current change (%, negative = inhibition) at 10uM” value was -2.67%. In the case of O=S(=O)(c1cccc(COc2ccc(Cl)cc2Cl)c1)N1CCOCC1, the “hERG current change (%, negative = inhibition) at 10uM” value was 3.46%. In the case of Cc1ccc(CCNC(=O)c2ccc3nc4ccc(Cl)cc4c(=O)n3c2)cc1, the “hERG current change (%, negative = inhibition) at 10uM” value was 20.4%. COc1ccc(-c2noc(CN(C)C(=O)CCN3C(=O)[C@H]4CC=CC[C@H]4C3=O)n2)cc1 was tested, and the “hERG current change (%, negative = inhibition) at 10uM” value was -2%. CCOC(=O)Cc1csc(NC(=O)c2ccc(S(=O)(=O)N3CCOCC3)cc2)n1 was tested, and the “hERG current change (%, negative = inhibition) at 10uM” value was -2.52%. For COc1ccccc1CN(Cc1ccco1)S(=O)(=O)c1ccc(-n2cnnn2)c(OC)c1, the “hERG current change (%, negative = inhibition) at 10uM” value was 7.21%. For CCCCn1c(CCNC(=O)CCC)nc2ccccc21, the “hERG current change (%, negative = inhibition) at 10uM” value was -7.83%. CCC(=O)NCCc1nc2ccccc2[nH]1 was tested, and the “hERG current change (%, negative = inhibition) at 10uM” value was 1.08%. With O=C(CCCN1C(=O)c2cccnc2C1=O)N1CC(=O)N(CCc2ccccc2)C(=O)C1 the “hERG current change (%, negative = inhibition) at 10uM” value was -9.44%.
